Results on 28 compounds are retold here after PubChem BioAssay AID1851 (National Center for Advancing Translational Sciences (NCATS), 2009).

The structures appear in SMILES notation. Screen size: about 16,000 compounds; about 5,800 (36%) were called active. Inconclusive results (about 23%) are left out. Some of the results follow. Values without a mark were called inactive. Calls follow the shape of the dose curve; as a rule, active = well fitted curve in the direction sought with a large enough effect; inconclusive = small, poorly fitted or top-dose-only effect, or effect the other way; inactive = no such curve, though single readings can be large or run the other way.
% is scaled to controls: 0 for no effect and ±100 for the full control effect.

Chain of Cytochrome P450 2C19 (Homo sapiens) (P33261 whole entry, looked up): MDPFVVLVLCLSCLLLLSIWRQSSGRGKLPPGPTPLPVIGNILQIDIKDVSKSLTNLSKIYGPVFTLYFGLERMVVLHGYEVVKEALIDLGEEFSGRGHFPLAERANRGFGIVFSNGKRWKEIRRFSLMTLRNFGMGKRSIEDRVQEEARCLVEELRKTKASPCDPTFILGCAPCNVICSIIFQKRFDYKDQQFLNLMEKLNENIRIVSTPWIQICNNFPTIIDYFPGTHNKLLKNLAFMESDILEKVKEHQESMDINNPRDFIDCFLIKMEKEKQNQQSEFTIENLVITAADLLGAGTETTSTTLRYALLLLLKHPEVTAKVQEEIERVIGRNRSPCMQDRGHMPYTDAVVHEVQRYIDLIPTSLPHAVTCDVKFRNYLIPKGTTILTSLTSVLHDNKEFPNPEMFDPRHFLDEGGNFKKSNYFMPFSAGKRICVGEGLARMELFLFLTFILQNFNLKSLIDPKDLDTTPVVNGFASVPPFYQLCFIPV

The assay addresses Cytochrome P450 2C19 (Homo sapiens) (UniProt P33261). In words: Cytochrome panel assay with activity outcomes. To be noted: recombinant CYP, pro-luciferin dealkylation, luminescence, p450-cyp2c19; series mostly up to 57.1 µM; activity, negative = inhibition: at the top concentration.
On to `COC(=O)C1=C(C)C(c2ccc(OC)cc2)NC(=S)N1` (stereo not drawn), for which the AC50 was 14.1 µM (active).

`Cc1ccc(NC(=O)/C(=C/c2cccc([N+](=O)[O-])c2)NC(=O)C2CCCCC2)c(C)c1`: the “activity, negative = inhibition” value was -19.8%.

Consider `CO/N=C/c1ccc(N2CCN(C(=O)c3ccc(Cl)cc3Cl)CC2)c([N+](=O)[O-])c1`, for which the AC50 is 5.01 µM (active).

Consider `c1cc(CSSCc2ccncc2)ccn1`, for which the AC50 is 1.26 µM (active).

`O=c1c(-c2nnc(SCc3ccc(Cl)c(Cl)c3)o2)cccn1Cc1ccccc1`: the AC50 was 1.41 µM (active).

Take `[N-]=[N+]=Nc1ccc(C(=O)CSC[C@@H](NC(=O)CC[C@@H](N)C(=O)O)C(=O)NCC(=O)O)cc1`: the “activity, negative = inhibition” value is -17.4%.

Consider `CCNc1ncc2nc(-c3ccc(OC)cc3)c(=O)n(-c3ccc(OC)cc3)c2n1`, for which the “activity, negative = inhibition” value is 9.96%.

In the case of `O=C(N/N=C\c1cn(-c2ccccc2)nc1-c1ccccc1)c1ccc2c(c1)OCO2`, the AC50 is 3.16 µM (active).

Turning to `O=C(Nc1ccccc1)N(Cc1ccccc1)CC(O)C(F)(F)F` (stereo not drawn), the half-maximal activity concentration (AC50) is 5.01 µM (active).

Consider `COCC(=O)N1CCC2(CCCN(c3ncccn3)C2)CC1`, for which the “activity, negative = inhibition” value was -0.728%.

Turning to `COc1ccc(-c2csc3c2[N+]2=CCC=C2C3=O)cc1`, the AC50 was 3.98 µM (active).

`CC(=O)N1CCC2(CC1)CCN(c1ccccn1)CC2`: the “activity, negative = inhibition” value is -15.1%.

Turning to `Cc1cc(Cl)ccc1OCCCC(=O)N1CCN(C)CC1`, the AC50 was 5.62 µM (active).

Take `COc1ccccc1CN1CCC2(CC1)CCN(S(=O)(=O)c1ccccc1)CC2`: the “activity, negative = inhibition” value is 18.2%.

As for `C[C@@H](N)C(=O)O`, the “activity, negative = inhibition” value is -2.97%.

In the case of `COc1ccc(COC(=O)N/N=C2/C[C@@H](O)[C@@H](O)[C@@H]3[C@@H]4C(=O)N(c5cccc(Oc6ccccc6)c5)C(=O)[C@H]4CC[C@@H]23)cc1`, the activity, negative = inhibition was 20.4% [at 11.4 µM].

As to `Cc1ccc(CNCC(O)(c2ccc(F)cc2)c2ccc(F)cc2)cc1`, the AC50 was 11.2 µM (active).

Consider `Cc1ccccc1C(=O)c1c[nH]c(C(=O)NCC2CCCO2)c1` (stereo not drawn), for which the AC50 is 1 µM (active).

For `O=[N+]([O-])/C=C/c1cn(Cc2ccccc2)c2ccccc12`, the AC50 is 1.41 µM (active).

For the compound `CCOC(=O)c1c(C(C)(C)C)oc2ccc(O)cc12`, the AC50 is 3.98 µM (active).

As for `Cc1ccc(C(C(=O)NCc2ccco2)N(C(=O)CNC(=O)c2cccs2)c2ccc(C)cc2C)cc1` (stereo not drawn), the AC50 is 1.12 µM (active).

Turning to `COc1ccccc1CNc1ncnc2ccc(-c3ccc(N(C)C)cc3)cc12`, the concentration at half-maximal activity (AC50) was 10 µM (active).

Take `Cc1[nH]c(N)nc(=S)c1CCC(=O)O`: the activity, negative = inhibition was 3.33% [at 11.4 µM].

`CCC/C=C(\CCC)C(NC(=O)c1ccc(C(F)(F)F)cc1)c1ccc(C(F)(F)F)cc1` (stereo not drawn): the “activity, negative = inhibition” value is -13.6%.

`COc1cccc(C(=O)NCCN2CCN(c3ccc(Cl)cc3)CC2)c1`: the “activity, negative = inhibition” value is -19%.

Turning to `CCCN(C(=S)Nc1ccccc1)C1CCS(=O)(=O)C1` (stereo not drawn), the “activity, negative = inhibition” value is -23.4%.

Take `O=C(OCCNC(=O)c1ccc2ccccc2n1)c1ccc(F)cc1`: the AC50 is 7.94 µM (active).

Consider `CC(=O)OC[C@@H]1O[C@@H](O/N=C2/C[C@@H](O)[C@@H](O)[C@@H]3[C@@H]4C(=O)N(C[C@@H]5CCCO5)C(=O)[C@H]4CC[C@H]23)[C@H](OC(C)=O)[C@H](OC(C)=O)[C@@H]1OC(C)=O`, for which the “activity, negative = inhibition” value was -5.2% [at 11.4 µM].

A word on the AC50: it is the concentration at which the activity in the assay is half-maximal.
